Only a sample is shown.
aSyn 5UTR act: Activators working through SNCA 5'UTR binding (MLPCN). AID 1814. activity score, % (tested at 7.5 µM), hits read low. alpha-synuclein 5'UTR reporter, activators screen. 300,000 tested, 7.1% active; in the data active = activity score below about -60%
The depositor's hits bear a star.

Results for O=c1cc(-c2ccc(O)cc2)oc2ccccc12 ?
aSyn 5UTR act: -137.7*

What do the screens show for `Cc1cc(=O)[nH]c(SCCOc2ccc3c(c2)CCC3)n1`?
aSyn 5UTR act: -107.5*

Results for Cn1c(SCc2ccccc2[N+](=O)[O-])nnc1-c1cccnc1 ?
aSyn 5UTR act: -68.4*

How did Cc1ccc(NC(=O)c2ccc(CSc3nnnn3C)cc2)cc1 do in these assays?
aSyn 5UTR act: -165.1*

How did O=C(CSc1nnc(-c2cccs2)o1)N1CCCCC1 do in these assays?
aSyn 5UTR act: -99.1*

Results for CC(C)NC(=O)c1ccc2c3n(nc2c1)-c1ccc(Cl)cc1CO3 ?
aSyn 5UTR act: -176.0*

How did Cc1ccc(NC(=O)NCCCN2CCCC2=O)cc1Cl do in these assays?
aSyn 5UTR act: -66.4*

Results for O=C(c1ccc(F)cc1)c1cc2ccc(O)cc2oc1=O ?
aSyn 5UTR act: -62.5*

What do the screens show for `O=C1CCCc2nc3c(cc21)C(O)Oc1c-3ccc2ccccc12` (centres undefined)?
aSyn 5UTR act: -117.7*

Results for O=C(NC1CCCCC1)Oc1cc2oc(=O)sc2cc1Br ?
aSyn 5UTR act: 53.6

How did COc1ccc(-c2nnn(Cc3ccccc3)n2)cc1 do in these assays?
aSyn 5UTR act: -167.5*

How did COn1c(-c2ccccc2)nc2ccc(Cl)cc21 do in these assays?
aSyn 5UTR act: -137.6*

Results for C/C(=N\NC(=O)COc1ccccc1)c1cccs1 ?
aSyn 5UTR act: -85.0*

How did c1nc(Nc2ccc(N3CCOCC3)cc2)c2ccsc2n1 do in these assays?
aSyn 5UTR act: -63.2*

What do the screens show for `COc1cc(CC(=O)OCC(=O)c2ccc3c(c2)OCCO3)cc(OC)c1OC`?
aSyn 5UTR act: 100.5

Results for O=C(CSc1nc(O)c(Cc2ccccc2)c(=O)[nH]1)c1ccccc1 ?
aSyn 5UTR act: -62.8*

What do the screens show for `NNC(=O)c1cccc(COc2cccc(Br)c2)c1`?
aSyn 5UTR act: -86.4*

How did Nc1ccc2nc3c(c(Cl)c2c1)CCCC3 do in these assays?
aSyn 5UTR act: -88.4*

How did CCOC(=O)c1cnc(-c2ccccc2)nc1N do in these assays?
aSyn 5UTR act: -148.1*

How did O=C(COC(=O)C1COc2ccccc2O1)NC(=O)NC1CCCC1 (centres undefined) do in these assays?
aSyn 5UTR act: -72.5*

What do the screens show for `CN(C)c1ccc(-c2nnc(-c3cccs3)o2)cc1`?
aSyn 5UTR act: 81.9

What do the screens show for `CC(=O)/C=C(\C)Nc1ccc(-c2cnc(-c3ccccc3)o2)cc1`?
aSyn 5UTR act: -94.9*

How did O=C(Nc1ccccc1)N1CCCC2CCCCC21 (centres undefined) do in these assays?
aSyn 5UTR act: -125.0*

What do the screens show for `O=C(Nc1cccc(-c2nc3ccccc3s2)c1)C1=COCCO1`?
aSyn 5UTR act: -81.5*

Results for Fc1ccc(-c2ccc(CNCc3ccccn3)o2)cc1 ?
aSyn 5UTR act: -91.2*

How did CN(CC1COc2ccccc2O1)C(=O)c1ccc(N(C)C)cc1 (centres undefined) do in these assays?
aSyn 5UTR act: -61.5*

What do the screens show for `Cc1oc2c(c1C(=O)NCc1cccnc1)C(=O)c1ccccc1C2=O`?
aSyn 5UTR act: 106.6

How did CCOC(=O)c1ccc(-c2cccc(C(F)(F)F)c2)nc1C do in these assays?
aSyn 5UTR act: -122.3*

Results for CS(=O)(=O)Nc1ccc(C2=NN(S(C)(=O)=O)C(c3ccc4c(c3)OCO4)C2)cc1 (centres undefined) ?
aSyn 5UTR act: -207.0*

What do the screens show for `COc1ccc2[nH]c3nc(SC(C)C)nnc3c2c1`?
aSyn 5UTR act: 58.3

Results for O=C1C[C@H]2[C@H](CO)[C@@H](OC(=O)c3ccc(-c4ccccc4)cc3)C[C@H]2O1 ?
aSyn 5UTR act: -87.0*

How did COc1ccc(C(=O)CCNc2cccc(Cl)c2)cc1 do in these assays?
aSyn 5UTR act: -113.7*

Results for COc1ccc(-n2c(C)nn(CCOc3ccccc3)c2=O)cc1 ?
aSyn 5UTR act: -90.3*

What do the screens show for `COc1ccccc1/C=C/C=N/NC(=O)c1ccccn1`?
aSyn 5UTR act: -74.5*

How did CCCN1C(=O)/C(=C2\SC(N3CCCCC3)=NC2=O)c2ccccc21 do in these assays?
aSyn 5UTR act: -158.8*

Results for Fc1ccccc1-c1nc(-c2ccccc2)no1 ?
aSyn 5UTR act: -96.6*

What do the screens show for `O=C(c1cnc2nc3ccccc3n2c1)c1cc(F)ccc1O`?
aSyn 5UTR act: -77.5*

Results for O=C(Cc1ccccn1)c1ccc(F)cc1 ?
aSyn 5UTR act: -64.4*

How did COc1ccc(CCNC(=O)C2CC(c3cccc([N+](=O)[O-])c3)=NO2)cc1 (centres undefined) do in these assays?
aSyn 5UTR act: -112.5*

Results for O=C(N/N=C/c1ccccc1Cl)c1[nH]c2ccc(Br)cc2c1-c1ccccc1 ?
aSyn 5UTR act: 70.8

Results for O=C(Nc1ccccc1Cl)c1cc2ccccc2o/c1=N\O ?
aSyn 5UTR act: -121.3*

Results for Cc1cc([N+](=O)[O-])ccc1NC(=O)c1cc2ccccc2o1 ?
aSyn 5UTR act: -115.2*

Results for COc1ccc(CNc2ccc3c(c2)CCC3)cc1Br ?
aSyn 5UTR act: -104.7*

Screening results (PubChem BioAssay)
